75 molecules from ChEMBL document CHEMBL4513216, “Probing the Open Global Health Chemical Diversity Library for Multistage-Active Starting Points for Next-Generation Antimalarials” (ACS Infect Dis, 2020) can be followed below.

Each structure is given as a SMILES string. In all, about 69,000 compounds went through this assay and about 8,600 (12%) showed an effect of 50% or more. The entries come from a sample that favours strong results as a whole.

The test system of this experiment is Plasmodium berghei. The experiment can be described thus: Screen against P. berghei liver stage (PbLuc), transformed with Luciferase, at 10uM. The class given is functional, HepG2. Conditions: tested at 10 uM.
Regarding `CC(NCCn1cccn1)c1ccc(F)cc1F` (stereo not given), the INHIBITION was 16.8%. As for `CN1CCc2nc(C3CCCN(C(=O)CC4CCCCC4)C3)ncc2C1` (stereo not given), the INHIBITION is listed as 27.8%. With `Cc1cnc(C)c(N2CCCC(CO)(Cc3ccccc3C)C2)n1` (stereo not given), the INHIBITION is listed as 68.4%. Next, `CN(C)c1nc2ncc(Cl)cc2cc1C#N`: -8.35%. Next, `Fc1cccc(-c2nc(CN3CCCC3Cn3cccn3)co2)c1` (stereo not given): -14.6%; `Cc1ccc(C(=O)NS(=O)(=O)c2c(Cl)cccc2Cl)c(=O)[nH]1`: 19.4%; `Cc1ccccc1CC(C)(C)NC(=O)c1cccc(OCC(N)=O)c1`: 36.3%. The value for `CCOCC(O)CN1CCN(C(=O)c2cc(Cl)ccc2F)CC1` (stereo not given) was -18%. Turning to `O=C(C[C@@H]1COC[C@H]2CN(Cc3cccnc3)C[C@@H]12)N1CCCC1`, the INHIBITION is on record as -11.6%.

Consider `O=c1[nH]ncc(NCCOc2cccc(Br)c2)c1Cl`, for which the INHIBITION is listed as 15.6%.

`Nc1cc(-c2cncnc2C2CCN(C(=O)c3ccccc3)C2)ccn1` (stereo not given): the INHIBITION was 3.48%. Next, `COc1ccc(CN2C[C@@H]3C(CC(=O)N4CCCC4)[C@@H]3C2)cc1` (stereo not given in full): 17.4%; `CNS(=O)(=O)c1cccc(C(C)NCc2ccncc2)c1` (stereo not given): 32.9%; `Cc1noc(C)c1-c1cncc(C2CCCN2Cc2ncc[nH]2)n1` (stereo not given): 47.2%. For `O=C(c1ccncc1)N1CCN2C[C@H](Oc3cncnc3)C[C@H]2C1`, the INHIBITION was found to be 23.3%. The value for `c1cnc(N2CCO[C@H]3CN(CC4CCCC4)C[C@H]32)cn1` was 42.1%; that for `CC(C)c1noc(CCCC(=O)Nc2cccc(F)c2)n1` was 27%. The value for `Cc1sc2nc(CCN)nc(N3CC(N4CCCCC4)C3)c2c1C` was 86.9%; that for `COCCn1ccc(=O)c(OCC(=O)Nc2ccc(OC)cc2)c1C` was -35.1%; that for `CC(=O)Nc1nc(C(=O)N2CCCC2c2noc(C3CC3)n2)cs1` (stereo not given) was 2.3%. The value for `COc1ncccc1C(=O)N1CC[C@H]2C[C@@H](C)O[C@@H]2C1` was -40.3%. In the case of `O=C1NCCCCC1SCc1coc(-c2cccc(F)c2)n1` (stereo not given), the INHIBITION came to -16.1%. The value for `CCOc1cccc(CNc2cncc(-n3cccn3)n2)c1` was 31.6%; that for `OC(CN1CCCCCCC1)c1ccc(OC(F)(F)F)cc1` (stereo not given) was 19.2%.

In the case of `Cc1ccc(O)c(C(=O)N2CCCC2CC(=O)c2cnn(C)c2)c1` (stereo not given), the INHIBITION was 50.2%. For `Cc1cccc(CN2C[C@@H]3CN(C(=O)[C@H]4CCCO4)C[C@@H]3C2=O)c1`, the INHIBITION was 58.2%. The value for `COCC(NC(=O)c1cc(C)n(C)n1)c1cccc(C(F)(F)F)c1` (stereo not given) was -0.532%; that for `COCC1c2nnn(CC3CC3)c2CCN1Cc1ccncc1` (stereo not given) was 4.68%. Consider `Cc1cnn(CC2CCCN2Cc2noc(C)n2)c1` (stereo not given), for which the INHIBITION is 9.14%.

For the molecule `Cc1cnc(CN2C[C@H]3CC(Oc4ccccc4)C[C@H]3C2)cn1` (stereo not given in full), the INHIBITION stood at 30.4%. Next, `c1ccc(-n2cc(CN3CCCC3Cn3cncn3)nn2)cc1` (stereo not given): 50.3%. Regarding `O=C(NCCc1ccccc1)C1CCCN(c2ccc3nncn3n2)C1` (stereo not given), the INHIBITION came out at -23.5%.

For `CC(Cn1cccn1)NCc1nc(-c2ccsc2)no1` (stereo not given), the INHIBITION was determined as 1.78%. As for `Cc1ccc(C(=O)NCCn2nc(-n3cncn3)ccc2=O)c(C)c1`, the INHIBITION is given as 16.5%. Next, `CC(C)C(O)CNC(=O)Nc1cnn(Cc2ccccc2)c1` (stereo not given): 4.82%. Next, `O=C(O)COc1ccc(CN2CCCC(CCc3ccccc3)C2)cc1` (stereo not given): 28.5%; `CN(C)CCN1CCN(C(=O)c2ccn(C)c(=O)c2)CC1`: -7.31%; `Cn1cc(C(=O)NC(Cn2cccn2)C(C)(C)C)cn1` (stereo not given): 35.2%. Next, `O=S(=O)(c1ccc(N2CCCCC2)c2nonc12)N1CCCCC1`: 30%; `O=C1CC(N(C(=O)c2ccc(F)c(C(F)(F)F)c2)C2CC2)C(=O)N1` (stereo not given): 0.914%. Take `CCN(C(C)=O)C1CCN(c2nccc(CCC(F)(F)F)n2)C1` (stereo not given): the INHIBITION was 48.5%. Next, `CO[C@@H]1CCN(C(=O)c2ccsc2)[C@@H]2CN(CC3CC3)C[C@@H]21`: -19.6%; `CN1[C@H](Cn2cccn2)C[C@@H]2CN(C(=O)Cc3cccs3)CC[C@@H]21`: 37.4%. Next, `Cc1ccc(Cl)cc1N1CCN(CC(=O)NC(C)c2ccco2)CC1` (stereo not given): 26.8%.

With `COCc1ncc(CN2CCC3(CCNC(=O)CC3)CC2)cn1`, the INHIBITION is -47%. Next, `COCCOc1ccc(NC(=O)N(C)Cc2ccsc2)cn1`: 31.8%. Next, `CN(CCCOc1ccc(F)cc1)Cc1nc2c(cnn2C)c(=O)[nH]1`: 39.2%; `Cn1cc(CN2CC[C@@H]3[C@H]2CCC(=O)N3c2ccccc2)cn1`: -46.8%; `Cc1nn(Cn2ccc(C(=O)N3CCC(C)CC3)n2)c(C)c1Cl`: -20.8%. Next, `Cc1noc(C)c1CN1CC2(CCCCN2c2cncnc2)CC1=O` (stereo not given): 65.9%.

With `O=C1CCCN1CC1CN(CC2CCOCC2)Cc2nccn2C1` (stereo not given), the INHIBITION is reported as 57.4%. Next, `CNC(=O)CN1CCOCC2(C1)CN(Cc1csnn1)CCO2` (stereo not given): 67.5%; `Cc1cc(N2CCCN(C(=O)Cc3ccc(O)c(Cl)c3)CC2)ccn1`: 65.1%.

Turning to `O=C(c1cccnc1)N1CCOC(Cc2ccccc2Cl)C1` (stereo not given), the INHIBITION was 0.55%. Next, `Cc1ncsc1-c1cc(C(=O)NCCO)ccn1`: 42.6%; `CCc1nccc(CN2CCC(CNC(=O)C3CCC(C)CC3)C2)n1` (stereo not given): 7.43%; `Cc1nc(C2(O)CCCNCC2)sc1CCOc1ccccc1` (stereo not given): 49.6%. The value for `Cc1ccc(OCC(=O)Nc2cc(C(=O)O)cc(S(C)(=O)=O)c2)cc1C` was 45.6%. Next, `CC(Cn1cccn1)NC(=O)NCc1ccc(OC2CCCC2)nc1` (stereo not given): 54.4%; `CCC(CO)Nc1nc(C(F)F)nc2ccccc12` (stereo not given): 8.41%. For `Cc1noc(C)c1C(=O)N1CCCN(C)c2ccc(Cl)cc21`, the INHIBITION is reported as 19.7%.

On to `O=C(O)[C@]12CCCN(CC3CCOC3)C[C@H]1CN(c1ncccn1)C2` (stereo not given in full), for which the INHIBITION worked out at 53.9%. In the case of `CCN(C)C(=O)c1ccc(N(C)Cc2cc(-c3ccncc3)no2)nc1`, the INHIBITION came to 5.17%. The value for `Cc1cc(N2CCC(NCCOc3ccccc3)CC2)nc(C)n1` was 9.72%; that for `CN1CCCN(CC(=O)N2CCc3[nH]c(-c4ccccc4)nc3C2)CC1` was 17.6%; that for `O=C(NCC1CC1)C1CN(c2ncccn2)Cc2ccnn2C1` (stereo not given) was 31.2%.

`Cc1noc(C2CCCN(C(=O)c3cc(Cl)c(Cl)n3C)C2)n1` (stereo not given): the INHIBITION is 51.4%. Next, `Cn1cc(CNCCNc2ncc(Cl)cc2Cl)cn1`: -14.5%; `CN(C)C(=O)[C@@]12CCO[C@@H]1CCN(Cc1ccc3c(c1)OCO3)C2`: 76.2%; `Cc1ccc2[nH]c(C3CCN(CC(N)=O)CC3)nc2c1`: -9.51%. Turning to `CCOCCNc1nc(C2CCCC2)nc2c1cnn2C`, the INHIBITION stood at 2.3%. Next, `CC(Cn1cccn1)NC(=O)N(C)Cc1cnn(C)c1` (stereo not given): 22.6%. The value for `Cc1[nH]c2ccc(CNc3cc(C(=O)NC(C)C)ccn3)cc2c1C` was 55.4%; that for `Cc1ccc(-c2cc(CN(CC(N)=O)CC(C)C)on2)cc1` was 57.8%. Next, `CC(NCc1ccco1)c1nnc2n1CCCC2` (stereo not given): 52.9%.
